Values joined by “and” are separate entries in the source; they are usually repeats but may differ in a detail not shown here. Equal entries are not always repeated.
Test system: HL-1
Assay: protection of cardiomyocytes from stress damage, SAR follow-up, cell-based, panel, H9c2 and HL-1, ATP luminescence, set 2 (AID 651871);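 further: cells exposed to stressor for 2 h before ATP readout; reference of the scale not given here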
Settings: H9c2/HL-1 cardiomyocytes, 2-deoxyglucose stress, with 2-deoxyglucose, run 8, at 19.8 µM (top of the series)

For `COc1ccc2c(c1OC)C(=O)N1c3ccccc3C(=O)N(Cc3cccc(Cl)c3Cl)C21` (stereo unspecified), the activity (protection/inhibition) was 51.9% and 34.6%.

From PubChem BioAssay AID651871 (Sanford-Burnham Center for Chemical Genomics, 2012)
